Most compounds without a hit are left out; they make up all but 21% or so of the library.
Sm TGR block – blocks Schistosoma mansoni thioredoxin glutathione reductase; Q962Y6; purified TGR, DTNB reduction, TNB absorbance 405 nm; Potency, µM (doses to about 114 µM), most hits filed as inhibitors; 3% of 360,000 active; further: nearly all actives have a fitted effect of over 60% in size
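TGR 20 nM + NADPH 100 uM (dispensed conc.), cpd preinc 15 min RT; start with NADPH (500 uM addition) then DTNB (15 mM addition). Kinetic TNB absorbance, 405 nm filter. Four-parameter Hill fit across titration.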
NS1 function inh – blocks influenza NS1 protein function; 0.4% of 270,000 active; Potency, µM (top dose mostly 46.1 µM); AID 2326; calls by dose curve; further: actives are rising curves; nearly all actives have a fitted effect of over 50% in size
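A cell-based growth assay was used: compounds that relieve NS1-induced slow growth of budding yeast raise OD600. Assay medium was yeast nitrogen base with ammonium sulphate and -URA supplement, pH 6.0, with 2% galactose.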
CHX counter – counter-screen hit for Shiga toxin inhibitors, cycloheximide | cell reporter, cycloheximide protein synthesis inhibition counterscreen | max response, % | 12% of 300,000 active | AID 2314; in the data active means max response mostly above about 13%, no sharp cut-off; inactive means mostly below about 14%; further: read at 38.3 µM for the half of the compounds with a filed dose
Pf growth 48h – P. falciparum growth inhibition at 48 hours (one generation) | AID 504832 | 5.9% of 310,000 active | Potency, µM (series often up to 28.7 µM), most hits filed as inhibitors | P. falciparum luciferase growth in erythrocytes, 48 h
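Compounds are pin-transferred into medium, infected erythrocytes (2% hematocrit, 0.1% parasitemia final) are added, and plates sit one parasite generation at 37 C in 5% CO2. Detection reagent is then added and luminescence measured.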
Shiga toxin inh – blocks Shiga toxin action in Vero cells; Vero cells, Shiga toxin protein synthesis inhibition reporter; inhibition, % at 38.7 µM; 9.2% of 290,000 active; in the data active means inhibition mostly above about 28%, no sharp cut-off; inactive means mostly below about 43%
Pf growth 96h – inhibits malaria parasite growth, 96 h. P. falciparum luciferase reporter growth, 96 h. Potency, µM (top dose mostly 28.7 µM), most hits filed as inhibitors. 6.9% of 320,000 active
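Readout is luminescence from an integrated firefly luciferase in P. falciparum. Red cells, 2% hematocrit and 0.05% parasitemia final, were cultured with compound through two parasite generations (96 hours) at 37 C, 5% CO2.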
Of the large screens only hits and unclear results are named; the others gave an inactive call; ! = repeats disagree. Unless noted, the call rests on the fitted dose curve; in most records, active means well fitted curve in the direction sought with a large enough effect; inconclusive means small, poorly fitted or top-dose-only effect, or another doubt; inactive means no such curve, though single readings can be large; an effect the other way counts as inactive or inconclusive.

O=C(N/N=C/c1ccccn1)c1cc(-c2ccccc2Cl)n[nH]1	CHX counter 35.3, Pf growth 48h inconclusive, Shiga toxin inh 95.2, Pf growth 96h inconclusive (no result: NS1 function inh)
O=C(C1CCN(C2CC(=O)N(c3cccc(Cl)c3)C2=O)CC1)N1CCCC1 (centres undefined)	Sm TGR block 22µM (no result: Pf growth 96h)
O=C(Nc1cnccn1)c1ccc(Cl)cc1	Shiga toxin inh 58 (no result: Pf growth 48h)
COc1ccccc1-n1ccnc1SCC(=O)NCc1ccco1	Sm TGR block inconclusive, Pf growth 48h inconclusive, Pf growth 96h 10.4µM (no result: NS1 function inh)
Cc1c(C(=O)Nc2ccc(F)c(F)c2)oc2ccc(S(=O)(=O)N3CCCCC3)cc12	Pf growth 48h 13.1µM (no result: Pf growth 96h)
CCO[P@]1(=O)OC[C@@H]2O[C@H](n3cnc4c(N)ncnc43)[C@H](O)[C@@H]2O1	none (no result: Sm TGR block, CHX counter, Pf growth 48h, Shiga toxin inh, Pf growth 96h)
Cc1ccc(C(CNS(=O)(=O)c2ccc(F)cc2C)N2CCN(C)CC2)cc1 (centres undefined)	Pf growth 48h inconclusive (no result: NS1 function inh, CHX counter, Shiga toxin inh)
CCN(CC)c1ccc(C(=O)NNC(=O)CN2C(=O)NC(C)(c3ccccc3)C2=O)cc1 (centres undefined)	none (no result: NS1 function inh, CHX counter, Shiga toxin inh)
Cc1cc(CNC(=O)c2ccc3oc(C(C)C)nc3c2)nn1C	none
Cc1ccc(Nc2cc(C)nn2-c2nc(C)cc(C)n2)cc1	Pf growth 48h 3.7µM (no result: Pf growth 96h)
CCSC1(SCC)N=C(N)C2(C#N)C(c3ccc(OC)c(OC)c3OC)C12C#N (centres undefined)	Sm TGR block 14.1µM, Pf growth 48h inconclusive
COc1ccc(C)cc1-n1nnnc1SCn1nnc2ccccc2c1=O	none (no result: Pf growth 48h)
Cc1nn(C(C)C(=O)NC2C(=O)N3C(C(=O)O)=C(CSc4nnnn4C)CSC23)cc1Cl (centres undefined)	Sm TGR block 2.2µM (no result: NS1 function inh)
COc1ccc(N2CC(NC(=O)c3cc4ccccc4o3)CC2=O)cc1 (centres undefined)	none (no result: NS1 function inh, CHX counter, Pf growth 48h, Shiga toxin inh, Pf growth 96h)
Cc1cnc(CN(C)Cc2c(C(=O)N3CCc4ccccc4C3)nc3ccc(Cl)cn23)[nH]1	none
CCOC(=O)c1ccc(NC(=O)CSc2nc3ccccc3c(=O)n2CCNC(C)=O)cc1	none (no result: NS1 function inh, CHX counter, Pf growth 48h, Shiga toxin inh, Pf growth 96h)
CCN(CC)S(=O)(=O)c1ccc2nc(NC(=O)c3cccs3)sc2c1	CHX counter 48, Shiga toxin inh 65 (no result: Pf growth 96h)
COc1ccccc1N(C(=O)c1snc(C(N)=O)c1N)C(C(=O)NC1CCCC1)c1ccc(N(C)C)cc1 (centres undefined)	Pf growth 48h 13.1µM
CC(C)NC(=S)N/N=C1\CCCCC1C1CCCCC1 (centres undefined)	Pf growth 96h 3.3µM (no result: Pf growth 48h)
Cc1nn2c(COc3ccc(NC(=O)c4ccccc4Cl)cc3)nnc2c2ccccc12	NS1 function inh inconclusive, Pf growth 48h 12µM, Pf growth 96h 4.1µM
C/C=C(\C)C(=O)OC(C)(C)[C@H]1Cc2cc3ccc(=O)oc3cc2O1	none
CCOC(=O)N1CCN(Cc2nc3c(c(=O)n(C)c(=O)n3C)n2Cc2ccccc2C)CC1	Pf growth 48h 10µM, Pf growth 96h inconclusive
COc1ccc(N=c2sc3ccccc3n2C)cc1	CHX counter 41 (no result: Pf growth 96h)
CC(N)=NCCCC[C@@H](N)C(=O)O	none (no result: Sm TGR block, CHX counter, Pf growth 48h, Shiga toxin inh, Pf growth 96h)
CN1CCN(S(=O)(=O)c2cnccc2N2CCN(c3cccc(Cl)c3)CC2)CC1	Pf growth 48h 2.6µM, Pf growth 96h 2.6µM
COc1cc(N=c2c([N+](=O)[O-])nn(-c3ccc4c(c3)OCCO4)n2O)cc(OC)c1	Sm TGR block inconclusive, CHX counter 29, Shiga toxin inh 19, Pf growth 96h inconclusive
Cn1cccc1/C=C1\CCc2ccccc2C1=O	none (no result: NS1 function inh)
O=C(COc1ccc2oc3c(c2c1)CCCC3)Nc1ccc(Br)cc1	none (no result: NS1 function inh, CHX counter, Pf growth 48h, Shiga toxin inh, Pf growth 96h)
COc1ccc(Br)cc1/C=N/N1C(=O)CSC1=S	Pf growth 96h inconclusive
O=C(CCNC(=O)c1ccco1)Nc1ccc(OC(F)F)cc1	none
COc1cc(/C=C2\SC(=S)N(CCC(=O)Nc3ccccc3O)C2=O)cc(OC)c1OC	Pf growth 48h inconclusive, Pf growth 96h 13µM
CN(Cc1cc2ccccc2[nH]c1=O)S(=O)(=O)c1ccccc1	CHX counter 19.0
O=C1CN(C(=O)c2cc3ccccc3o2)c2ccccc2N1	CHX counter 18, Shiga toxin inh 42, Pf growth 96h inconclusive
CCN(CC(=O)Nc1ccc(OC)c(OC)c1)CC(=O)Nc1ccccc1C(F)(F)F	Sm TGR block inconclusive
COc1ccc(CC(=O)Oc2cc(C)ccc2C)cc1	none
Cc1cc(-c2ccc(C)c(S(=O)(=O)N3CCCC(C)C3)c2)on1 (centres undefined)	none (no result: NS1 function inh, CHX counter, Pf growth 48h, Shiga toxin inh, Pf growth 96h)
COc1cccc(NC(=O)CCSc2ccc3ccccc3n2)c1	CHX counter 15.4, Pf growth 96h 6.57µM
COc1ccc(N2CCN(Cc3nnnn3C3CCCCC3)CC2)cc1	none (no result: Sm TGR block)
Cn1c(C(=O)O)c(C=O)c2ccccc21	Pf growth 96h 10µM (no result: NS1 function inh)
Cc1csc2nc(O)c(C(=O)NC3CCCCC3)c(=O)n12	Pf growth 48h 12µM, Pf growth 96h 5.9µM (no result: NS1 function inh, CHX counter, Shiga toxin inh)
CCCn1c(C2CCCN2c2nc(-c3cccc(Br)c3)cs2)nc2cc(Cl)c(Cl)cc21 (centres undefined)	Sm TGR block inconclusive, Pf growth 48h 12µM, Pf growth 96h 9.3µM
COc1ccccc1C(=O)Nc1ccc(OCC(=O)N2CC(C)OC(C)C2)cc1 (centres undefined)	none (no result: NS1 function inh, CHX counter, Shiga toxin inh)
CC(CNC(=O)c1cc(-c2ccccc2)n[nH]1)c1ccccc1 (centres undefined)	none (no result: NS1 function inh, CHX counter, Pf growth 48h, Shiga toxin inh, Pf growth 96h)
COC(=O)Nc1sc2c(c1C(N)=O)CCCCCC2	none (no result: Pf growth 96h)
CCC(C(=O)OC)n1cnc2c(nnn2-c2ccc(C)cc2)c1=O (centres undefined)	CHX counter 12.2, Shiga toxin inh 21.9
CCOC(=O)N1CCN(C(=O)c2ccc(-n3c(C)ccc3C)cc2)CC1	Pf growth 48h inconclusive, Pf growth 96h 10µM
O=C(NCc1ccccc1F)c1ccc2c(c1)OCCO2	CHX counter 23 (no result: Shiga toxin inh)
COc1ccc(CNCCNC(=O)c2nonc2N)cc1OC	none
Cc1cccc(Cc2nnc(CCC(=O)N3CCCCC3c3nccs3)o2)c1 (centres undefined)	none
COc1ccc(/C=N/Nc2nc(Nc3ccccc3)nc(N3CCCC3)n2)cc1[N+](=O)[O-]	Pf growth 48h 2.08µM (no result: NS1 function inh)
Cc1nn(C)c(C)c1CS(=O)(=O)c1ccccc1	Sm TGR block 22µM (no result: NS1 function inh)
O=C(c1ccc(S(=O)(=O)Cc2ccccc2F)c([N+](=O)[O-])c1)N1CCCCCC1	Sm TGR block inconclusive, Pf growth 48h inconclusive, Pf growth 96h inconclusive (no result: NS1 function inh)
COC(=O)CCCC1=CC2=C(c3ccccc3)C(=O)C(C)(OC(=O)C3CCCC3)C(=O)C2=CN1C1CCCC1 (centres undefined)	Sm TGR block inconclusive, Pf growth 48h inconclusive, Pf growth 96h inconclusive
COc1ccc(-c2nn(-c3ccccc3)cc2CNCc2cccnc2)c(F)c1	Pf growth 48h inconclusive
CS(=O)(=O)N1CCC(N2CCN(Cc3ccccc3)C(=O)C2=O)CC1	none (no result: NS1 function inh, CHX counter, Pf growth 48h, Shiga toxin inh, Pf growth 96h)
Cc1ccc(S(=O)(=O)NCC(=O)OC(C)C(=O)NC2CCCCC2C)cc1C (centres undefined)	none (no result: NS1 function inh, CHX counter, Shiga toxin inh)
O=C(N/N=C/c1ccccn1)c1cc(-c2ccc3ccccc3c2)n[nH]1	Pf growth 48h inconclusive
O=C(Nc1ccc2c(c1)CCC2)c1cnn2c1NC(c1ccco1)CC2C(F)(F)F (centres undefined)	CHX counter 51.8, Shiga toxin inh 90.0 (no result: Pf growth 96h)

Assay outcomes deposited in PubChem BioAssay by National Center for Advancing Translational Sciences (NCATS).
